This is an account of results in PubChem BioAssay (EPA / NIEHS).

Common to all, as to conditions: primary human HUVEC with PBMC; actives raise or lower the signal
Assay [1] is described as follows: BSK_LPS_PGE2: BioMAP Diversity Plus: LPS Assay for Prostaglandin E2 (PGE2) Biomarker Activity (AID 2283082). Summed up:
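LPS-activated HUVEC/PBMC co-culture; cmpd dosed, 24 h; PGE2 by ELISA; bidirectional fit vs DMSO; SRB (0.1%, TCA-fixed, 560 nm) in parallel plates for overt cytotox.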

Read-out in assay [2]: Macrophage colony-stimulating factor (MCSF), CSF1 (gene 1435)
Put plainly: BSK_LPS_MCSF: BioMAP Diversity Plus: LPS Assay for Macrophage colony-stimulating factor (MCSF) Biomarker Activity (AID 2283083). Summed up: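 Bidirectional fitting against DMSO was applied to M-CSF levels read by ELISA at 24 h post-dose. The system pairs human umbilical vein endothelium with peripheral blood mononuclear cells; parallel SRB staining tracked cytotoxicity.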

Read-out in assay [3]: Tissue Factor, F3 (gene 2152)
As to the kind of experiment: BSK_LPS_TissueFactor: BioMAP Diversity Plus: LPS Assay for Tissue Factor Biomarker Activity (AID 2283084). Summed up:
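Compound was added to an endothelial cell/PBMC co-culture, and after 24 h tissue factor (CD142) was read by ELISA. Gain or loss of signal was fitted against a DMSO baseline, and parallel SRB staining (560 nm) tracked overt cytotoxicity.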

Read-out in assay [4]: Tumor necrosis factor (Homo sapiens) (UniProt P01375)
Put plainly: BSK_LPS_TNFa: BioMAP Diversity Plus: LPS Assay for Tumour Necrosis Factor alpha (TNFa) Biomarker Activity (AID 2283085). Summed up:
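Read-out is ELISA of TNFa in primary human endothelial cell–PBMC co-cultures at 24 h after compound. Activity in either direction was fitted against DMSO.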

Read-out in assay [5]: Vascular cell adhesion molecule 1 (VCAM1), VCAM1 (gene 7412)
Put plainly: BSK_LPS_VCAM1: BioMAP Diversity Plus: LPS Assay for Vascular cell adhesion molecule 1 (VCAM1) Biomarker Activity (AID 2283086). In outline:
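HUVEC + PBMC co-culture, LPS system; compound 24 h; VCAM-1 by ELISA; bidirectional fit vs DMSO control; parallel SRB (0.1%, TCA-fixed, 560 nm) for cytotoxicity.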

Read-out in assay [6]: CD38, CD38 (gene 952)
Put plainly: BSK_SAg_CD38: BioMAP Diversity Plus: SAg Assay for CD38 Biomarker Activity (AID 2283087). In outline: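 Human HUVEC plus PBMC co-culture stimulated with superantigen; CD38 measured by ELISA 24 h after chemical dosing. Fluorescence read-out, bidirectional fit against DMSO; cytotoxicity tracked in parallel by SRB and Alamar Blue.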

Read-out in assay [7]: Monocyte Chemoattractant Protein-1 (MCP1), CCL2 (gene 6347)
As to the kind of experiment: BSK_SAg_MCP1: BioMAP Diversity Plus: SAg Assay for Monocyte Chemoattractant Protein-1 (MCP1) Biomarker Activity (AID 2283090). Summed up:
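MCP-1 levels in the endothelial–PBMC SAg co-culture were quantified by ELISA at 24 h post-dosing; both increases and decreases versus DMSO scored. Cytotoxicity monitored by SRB total protein in parallel cultures.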

Read-out in assay [8]: E-selectin (Homo sapiens) (UniProt P16581)
Put plainly: BSK_SAg_Eselectin: BioMAP Diversity Plus: SAg Assay for Eselectin Biomarker Activity (AID 2283091). Summed up: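 Cell-surface E-selectin is read by ELISA at 24 h in the SAg co-culture of HUVEC and PBMC. Curves are fitted in both directions relative to DMSO. Parallel SRB total-protein staining tracks overt toxicity.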

Read-out in assay [9]: CD40, CD40 (gene 958)
Put plainly: BSK_SAg_CD40: BioMAP Diversity Plus: SAg Assay for CD40 Biomarker Activity (AID 2283088). Summed up:
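CD40 is measured by fluorescence ELISA in an endothelial/PBMC primary human co-culture at 24 h post-dose. Fitting is bidirectional, DMSO baseline. Parallel SRB staining (560 nm) flags cytotoxicity.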

Read-out in assay [10]: CD69, CD69 (gene 969)
As to the kind of experiment: BSK_SAg_CD69: BioMAP Diversity Plus: SAg Assay for CD69 Biomarker Activity (AID 2283089). Summed up:
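Endothelial/PBMC co-culture; chemical added; 24 h incubation; CD69 ELISA with fluorescence detection; bidirectional fit vs DMSO.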

Each structure is given as a SMILES string. Calls of active or inactive are those of the source. Rule for the calls: active = hit-call score of the fitted dose curve at least 0.9, where 1 is the maximum; inactive = score below 0.9.

Tumor necrosis factor (Homo sapiens), sequence (P01375 whole entry, looked up): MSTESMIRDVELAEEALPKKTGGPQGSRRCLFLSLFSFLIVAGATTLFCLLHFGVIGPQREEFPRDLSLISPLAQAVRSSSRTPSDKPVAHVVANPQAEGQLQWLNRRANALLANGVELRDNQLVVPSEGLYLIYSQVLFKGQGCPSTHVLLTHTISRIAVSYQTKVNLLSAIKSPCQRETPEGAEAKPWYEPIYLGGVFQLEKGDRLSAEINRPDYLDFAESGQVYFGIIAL
E-selectin (Homo sapiens), sequence (P16581 whole entry, looked up): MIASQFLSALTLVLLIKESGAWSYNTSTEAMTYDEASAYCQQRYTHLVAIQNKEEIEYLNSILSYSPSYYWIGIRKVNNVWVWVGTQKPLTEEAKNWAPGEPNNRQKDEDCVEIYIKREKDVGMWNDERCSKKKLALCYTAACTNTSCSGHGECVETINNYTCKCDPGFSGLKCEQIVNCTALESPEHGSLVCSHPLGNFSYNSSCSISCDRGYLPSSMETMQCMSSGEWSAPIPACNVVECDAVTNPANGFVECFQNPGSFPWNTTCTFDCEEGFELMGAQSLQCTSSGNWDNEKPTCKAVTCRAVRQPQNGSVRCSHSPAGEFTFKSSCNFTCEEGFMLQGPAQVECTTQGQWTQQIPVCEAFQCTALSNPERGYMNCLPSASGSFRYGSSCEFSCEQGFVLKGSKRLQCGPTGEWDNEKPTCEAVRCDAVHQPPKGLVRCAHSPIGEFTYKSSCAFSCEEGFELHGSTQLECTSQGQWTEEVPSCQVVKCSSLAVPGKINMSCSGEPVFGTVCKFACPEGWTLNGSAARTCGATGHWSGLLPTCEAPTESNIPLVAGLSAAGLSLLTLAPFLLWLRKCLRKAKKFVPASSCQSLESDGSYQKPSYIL

Consider `CCCCCCCC/C=C\CCCCCCCC(=O)OC[C@@H](O)[C@H]1OC[C@H](O)[C@H]1O`, for which the outcome in assay [1], in [2], in [3], in [4], in [5] and in assay [6] was inactive. The result in assay [7] and in [8] was inactive.
In the case of `O=c1[nH]cnc2c1ncn2[C@H]1CC[C@@H](CO)O1`, the outcome in assay [1], in assay [3], in assay [4], in assay [5], in assay [6] and in assay [9] was inactive. Further, the outcome in [8] was inactive.
In the case of `Nc1ccn([C@@H]2O[C@H](CO)[C@@H](O)[C@@H]2O)c(=O)n1`, the result in assay [1], in assay [2], in [3], in assay [4], in assay [5] and in assay [6] was inactive. In addition, the result in [10] was inactive. The AC50 in [8] was 8.71 µM (active).
Regarding `CNC(C)=O`, the outcome in assay [1], in [2], in assay [3], in assay [4], in assay [5] and in assay [6] was inactive. Moreover, the result in assay [8] was inactive.
`CCOC(N)=O`: the outcome in assay [1], in [2], in [3], in assay [4], in [5] and in assay [6] was inactive. The outcome in [10] and in assay [8] was inactive.
For `O=C(O)[C@H](O)[C@@H](O)C(=O)O`, the outcome in assay [1], in [2], in [3], in assay [4], in [5] and in assay [6] was inactive. In addition, in [8], the result was inactive.
With `CCCCCCCCCC`, the outcome in [1], in [2], in [3], in assay [4], in [5] and in assay [6] was inactive. The result in [7] and in assay [8] was inactive.
Regarding `C=CN1CCCC1=O`, the result in assay [1], in assay [2], in assay [3], in assay [4], in assay [5] and in [6] was inactive. Moreover, the result in assay [10] and in assay [8] was inactive.
For `NC(=O)NN=Cc1ccc([N+](=O)[O-])o1`, the outcome in assay [1], in [2], in [3], in [4], in [6] and in assay [7] was inactive. The result in [8] was inactive. Further, in [5], the concentration at half-maximal activity (AC50) was 12.4 µM (active).
Turning to `O=C(O)c1cccc(C[C@@H]2COc3ccc(OCc4nc5cc(F)ccc5s4)cc3[C@@H]2O)c1`, the result in assay [1], in [2], in assay [3], in [4], in assay [5] and in [6] was inactive. The result in assay [10] and in assay [8] was inactive.
Regarding `CC1(C)C(=O)N(Cl)C(=O)N1Cl`, the result in assay [1], in assay [2], in assay [3], in [4], in [5] and in assay [6] was inactive. In addition, the outcome in assay [8] was inactive.
On to `NC(N)=O`, for which the result in assay [1], in assay [3], in assay [4], in assay [5], in assay [6] and in assay [8] was inactive.
Regarding `c1ccc2ncccc2c1`, the outcome in [1], in [2], in [3], in [4], in assay [5] and in [6] was inactive. The outcome in assay [7] and in assay [8] was inactive.
Regarding `COc1cc2c(c(OC)c1OC)-c1ccc(OC)c(=O)cc1[C@@H](NC(C)=O)CC2`, the result in [1], in assay [3], in assay [7] and in [8] was inactive. Besides, the AC50 is 0.493 µM (active) in [2], 2.39 µM (active) in assay [4], 0.431 µM (active) in assay [5] and 0.148 µM (active) in assay [6].
With `O=C(O)c1cccc(C(=O)O)c1`, the result in assay [1], in assay [2], in assay [3], in [4], in assay [5] and in [6] was inactive. The result in [8] was inactive.
On to `Cc1nccn1-c1ccc(Sc2cccc(C3(C(N)=O)CCOCC3)c2)cc1`, for which the result in assay [1], in assay [2], in assay [3] and in assay [4] was inactive. Also, the half-maximal activity concentration (AC50) in assay [5] was 6.8 µM (active); in assay [6] it was 5.57 µM (active); in assay [8], 8.95 µM (active).

For orientation: AC50 means the concentration giving half of the maximal activity seen.
